# Reference: PubChem BioAssay
# “And” between values parts separate entries of the source, which are not always exact repeats. Equal entries are not always repeated. Inconclusive results are not listed. The source made the active and inactive calls. Unless noted, the limit is not given here; nearly all actives have AC50 up to about 26 µM.
# Tests used:
# [1] = growth inhibition of DIPG glioma cells, dose response, cell-based, SU-DIPG-XVII, MIPE5.0, CellTiter-Glo, qHTS (AID 1347060); conditions: SU-DIPG-XVII viability, CellTiter-Glo ATP luminescence;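 as to AC50: cells exposed to compound for 48 hours before viability readout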
# [2] = growth inhibition of DIPG glioma cells, dose response, cell-based, SU-DIPG-XIII, MIPE4.0, CellTiter-Glo, qHTS (AID 1347061; cut-off not given, nearly all actives have AC50 up to about 37 µM;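 also: cells exposed to compound for 48 hours before readout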); conditions: SU-DIPG-XIII viability, CellTiter-Glo ATP luminescence
# [3] = growth inhibition of DIPG glioma cells, dose response, cell-based, JHH-DIPG-1, MIPE4.0, CellTiter-Glo, qHTS (AID 1347062; cut-off not given, nearly all actives have AC50 up to about 27 µM;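 as to AC50: cells exposed to compound for two days before readout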); conditions: JHH-DIPG-1 viability, CellTiter-Glo ATP luminescence
# [4] = growth inhibition of DIPG glioma cells, dose response, cell-based, SU-DIPG-XIII, MIPE5.0, CellTiter-Glo, qHTS (AID 1347064; cut-off not given, nearly all actives have AC50 up to about 23 µM;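 as to AC50: cells exposed to compound for 48 hours before the viability read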); conditions: SU-DIPG-XIII viability, CellTiter-Glo ATP luminescence
# [5] = viability loss in pontine glioma line – cell-based, SU-DIPG-XXV, MIPE5.0, CellTiter-Glo, qHTS, dose response (AID 1347065); conditions: CellTiter-Glo ATP luminescence;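 also: cells exposed to compound for 48 hours before ATP readout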
# [6] = SU-DIPG-VI glioma cell viability, MIPE4.0 library, CellTiter-Glo luminescence, qHTS (AID 1347066; cut-off not given, nearly all actives have AC50 up to about 30 µM;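 also: cells exposed to compound for 48 hours before readout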); conditions: CellTiter-Glo ATP luminescence
# [7] = JHH-DIPG-1 glioma cell viability, MIPE5.0 library, CellTiter-Glo luminescence, qHTS (AID 1347067); conditions: JHH-DIPG-1 glioma viability, CellTiter-Glo ATP luminescence;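 also: cells exposed to compound for 48 hours before readout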
# [8] = SU-DIPG-XXV glioma cell viability, MIPE5.0 library, qHTS (AID 1347068; cut-off not given, nearly all actives have IC50 up to about 30 µM;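 as to IC50: cells exposed to compound for 48 hours before viability readout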)
# [9] = growth inhibition of DIPG glioma cells, dose response, cell-based, SU-DIPG-IV, MIPE4.0, CellTiter-Glo, qHTS (AID 1347063; cut-off not given, nearly all actives have AC50 up to about 30 µM;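 also: compound exposure lasted 48 hours before the viability readout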); conditions: SU-DIPG-IV viability, CellTiter-Glo ATP luminescence
# [10] = sensitizers of A549 cells to miR-34 induction, primary screen, imaging, A549 dox-inducible miR-34, nuclei and caspase counts (AID 1347080;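 active = compounds whose cell count with miR-34 switched on is under 0.7 times the count with it off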); conditions: A549 miR-34 inducible, Hoechst nuclei count, 48 h
# [11] = survival rescue of mitochondrial mutant cells in low glucose, primary screen, MELAS cybrids, Rieske KO mouse fibroblasts, CellTiter-Glo (AID 1508586;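 active = mean z-score across replicates of 1.96 or higher in either the MELAS or the Rieske mutant cell line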;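 also: z relative to plate mean and SD of compound and empty wells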)
# [12] = modifiers of HSF1 nuclear foci, imaging, Selleck Cancer Library (AID 1347162; in the data active = plate-normalised HSF1 focus index below about 0.46); conditions: human cells, at 10 µM; SSMD: measured here: HSF1 foci SSMD mean; cell count: measured here: cell number; plate-normalised HSF1 focus index: stronger effect = lower value
# [13] = ovarian cancer cell viability with rucaparib, profiling panel, oncology-focused library, rucaparib conditional (AID 1508598;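 active = normalized viability below 100% at a tested concentration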); conditions: patient-derived ovarian cancer cells, CellTiter-Glo viability, 144 h, stronger effect = lower value
# [14] = stronger effect = lower value, cell number ratio, induced over uninduced
# [15] = measured here: relative caspase fold change +Dox/-Dox
# [16] = measured here: total cells with miR-34 induction, stronger effect = lower value
# [17] = measured here: total cells without miR-34 induction
# [18] = MELAS cybrid survival, CellTiter-Glo 48 h, stronger effect = higher value
# [19] = Rieske KO mouse fibroblast survival, CellTiter-Glo 72 h
compound,measurement,setting,value
CCCCC(F)(F)[C@@]1(O)CC[C@H]2[C@@H](CC(=O)[C@@H]2CCCCCCC(=O)O)O1,outcome,[1],inactive
same,outcome,[2],inactive
same,outcome,[3],inactive
same,outcome,[4],inactive
same,outcome,[5],inactive
same,outcome,[6],inactive
same,outcome,[7],inactive
same,outcome,[8],inactive
NC(=O)c1cccc2cn(-c3ccc([C@@H]4CCCNC4)cc3)nc12,AC50,[1],8.33 µM (active)
same,outcome,[2],inactive
same,outcome,[3],inactive
same,outcome,[9],inactive
same,outcome,[6],inactive
same,outcome,[7],inactive
C[C@H](CCC(=O)O)[C@H]1CCC2C3C[C@H](O)[C@@H]4C[C@H](O)CC[C@]4(C)C3CC[C@@]21C (stereo partly drawn),outcome,[1],inactive
same,outcome,[2],inactive
same,outcome,[3],inactive
same,outcome,[4],inactive
same,outcome,[5],inactive
same,outcome,[6],inactive
same,outcome,[7],inactive
same,outcome,[8],inactive
O=C(O)CCCc1c[nH]c2ccccc12,outcome,[1],inactive
same,outcome,[2],inactive
same,outcome,[3],inactive
same,outcome,[4],inactive
same,outcome,[5],inactive
same,outcome,[6],inactive
same,outcome,[7],inactive
same,outcome,[8],inactive
same,fold change,[10]; [14],0.897 (inactive) and 0.923 (inactive)
same,fold change,[10]; [15],0.369 and 0.81
same,cell count,[10]; [16],8600 and 8570
same,cell count,[10]; [17],9590 and 9280
same,z-score,[11]; [18],0.687 (inactive) and -0.261 (inactive)
same,z-score,[11]; [19],0.218 and 0.556
CC1(C)C(N(O)C(=O)Nc2ccc(Cl)cc2)N(c2ccc(Cl)cc2)C(=O)N1CC(=O)N/N=C/C=C/c1ccc([N+](=O)[O-])o1 (stereo not drawn),AC50,[1],7.42 µM (active)
same,AC50,[2],26.4 µM (active)
same,AC50,[3],10.5 µM (active)
same,AC50,[4],3.72 µM (active)
same,AC50,[5],14.8 µM (active)
same,AC50,[6],20.9 µM (active)
same,AC50,[7],6.61 µM (active)
same,IC50,[8],18.6 µM (active)
Cn1cc(-c2ccc3ncc(Cc4ccc5ncccc5c4)n3n2)cn1,outcome,[1],inactive
same,outcome,[2],inactive
same,outcome,[3],inactive
same,outcome,[4],inactive
same,outcome,[5],inactive
same,outcome,[6],inactive
same,outcome,[7],inactive
same,outcome,[8],inactive
same,fold change,[10]; [14],0.865 (inactive)
same,fold change,[10]; [15],0.902
same,cell count,[10]; [16],8680
same,cell count,[10]; [17],10000
same,z-score,[11]; [18],-0.376 (inactive)
same,z-score,[11]; [19],0.544
Cc1cccc(-c2[nH]c(C(C)(C)C)nc2-c2ccc3c(c2)OCO3)n1,AC50,[1],3.72 µM (active)
same,AC50,[2],0.526 µM (active)
same,AC50,[9],6.62 µM (active)
same,AC50,[4],2.63 µM (active)
same,AC50,[5],2.95 µM (active)
same,AC50,[7],1.18 µM (active)
same,IC50,[8],3.72 µM (active)
same,fold change,[10]; [14],0.974 (inactive)
same,fold change,[10]; [15],0.464
same,cell count,[10]; [16],3490
same,cell count,[10]; [17],3590
same,z-score,[11]; [18],-0.251 (inactive)
same,z-score,[11]; [19],-1.59
Nc1ccc(C(=O)c2cc3c(ccc4ccccc43)[nH]2)cc1,AC50,[1],3.82 µM (active)
same,AC50,[2],23.5 µM (active)
same,AC50,[3],8.33 µM (active)
same,AC50,[5],2.15 µM (active)
same,AC50,[7],5.39 µM (active)
Cc1c(CN2CCN(S(C)(=O)=O)CC2)sc2c(N3CCOCC3)nc(-c3cnc(N)nc3)nc12,AC50,[1],0.661 µM (active)
same,AC50,[2],0.332 µM (active)
same,AC50,[9],0.0235 µM (active)
same,AC50,[4],0.525 µM (active)
same,AC50,[5],0.166 µM (active)
same,AC50,[6],0.526 µM (active)
same,AC50,[7],1.05 µM (active)
CNC(=O)c1c(F)cccc1Nc1nc(Nc2cc3c(cc2OC)CCN3C(=O)CN(C)C)nc2[nH]ccc12,AC50,[1],5.25 µM (active)
same,AC50,[2],0.235 µM (active)
same,AC50,[9],2.64 µM (active)
same,AC50,[4],0.934 µM (active)
same,AC50,[5],0.661 µM (active)
same,AC50,[6],0.0833 µM (active)
same,AC50,[7],3.32 µM (active)
same,IC50,[8],14.8 µM (active)
same,fold change,[10]; [14],0.926 (inactive)
same,fold change,[10]; [15],0.874
same,cell count,[10]; [16],5320
same,cell count,[10]; [17],5750
same,z-score,[11]; [18],-0.536 (inactive)
same,z-score,[11]; [19],-0.594
Cc1cc(Nc2cc(N3CCN(C)CC3)nc(Sc3ccc(NC(=O)C4CC4)cc3)n2)n[nH]1,AC50,[1],2.95 µM (active)
same,AC50,[2],18.7 µM (active)
same,AC50,[9],2.96 µM (active)
same,AC50,[4],6.61 µM (active)
same,AC50,[5],0.332 µM (active)
same,AC50,[7],10.5 µM (active)
same,IC50,[8],8.33 µM (active)
same,fold change,[10]; [14],0.993 (inactive)
same,fold change,[10]; [15],0.793
same,cell count,[10]; [16],1560
same,cell count,[10]; [17],1580
same,SSMD,[12],-0.956
same,cell count,[12],6720
same,plate-normalised HSF1 focus index,[12],0.958 (inactive)
same,z-score,[11]; [18],2.79 (active)
same,z-score,[11]; [19],1.15
Cc1cccc(-c2[nH]c(C(C)(C)C)nc2-c2ccc3nccnc3c2)n1,outcome,[1],inactive
same,AC50,[2],2.35 µM (active)
same,AC50,[9],20.9 µM (active)
same,AC50,[4],9.34 µM (active)
same,AC50,[5],10.5 µM (active)
same,AC50,[6],4.69 µM (active)
same,AC50,[7],5.9 µM (active)
same,outcome,[8],inactive
same,fold change,[10]; [14],1.02 (inactive) and 0.895 (inactive)
same,fold change,[10]; [15],0.491 and 0.704
same,cell count,[10]; [16],4120 and 3500
same,cell count,[10]; [17],4050 and 3910
same,SSMD,[12],1.52
same,cell count,[12],7730
same,plate-normalised HSF1 focus index,[12],1.09 (inactive)
same,z-score,[11]; [18],-0.318 (inactive)
same,z-score,[11]; [19],-0.927
same,viability,"[13]; at 0.000305 µM, OCI-C5x cells, with rucaparib 10 µM, 100% = cells with rucaparib alone",121% (inactive)
same,viability,"[13]; at 0.000305 µM, OCI-C5x cells, without rucaparib",111% (inactive)
same,viability,"[13]; at 0.000305 µM, OCI-P5x cells, with rucaparib 20 µM, 100% = cells with rucaparib alone",101% (inactive)
same,viability,"[13]; at 0.000305 µM, OCI-P5x cells, without rucaparib",95.1% (active)
same,viability,"[13]; at 0.00122 µM, OCI-C5x cells, with rucaparib 10 µM, 100% = cells with rucaparib alone",106% (inactive)
same,viability,"[13]; at 0.00122 µM, OCI-C5x cells, without rucaparib",112% (inactive)
same,viability,"[13]; at 0.00122 µM, OCI-P5x cells, with rucaparib 20 µM, 100% = cells with rucaparib alone",100% (active)
same,viability,"[13]; at 0.00122 µM, OCI-P5x cells, without rucaparib",98.3% (active)
same,viability,"[13]; at 0.00488 µM, OCI-C5x cells, with rucaparib 10 µM, 100% = cells with rucaparib alone",120% (inactive)
same,viability,"[13]; at 0.00488 µM, OCI-C5x cells, without rucaparib",113% (inactive)
same,viability,"[13]; at 0.00488 µM, OCI-P5x cells, with rucaparib 20 µM, 100% = cells with rucaparib alone",99.5% (active)
same,viability,"[13]; at 0.00488 µM, OCI-P5x cells, without rucaparib",98.9% (active)
same,viability,"[13]; at 0.0195 µM, OCI-C5x cells, with rucaparib 10 µM, 100% = cells with rucaparib alone",119% (inactive)
same,viability,"[13]; at 0.0195 µM, OCI-C5x cells, without rucaparib",116% (inactive)
same,viability,"[13]; at 0.0195 µM, OCI-P5x cells, with rucaparib 20 µM, 100% = cells with rucaparib alone",103% (inactive)
same,viability,"[13]; at 0.0195 µM, OCI-P5x cells, without rucaparib",95% (active)
same,viability,"[13]; at 0.0781 µM, OCI-C5x cells, with rucaparib 10 µM, 100% = cells with rucaparib alone",121% (inactive)
same,viability,"[13]; at 0.0781 µM, OCI-C5x cells, without rucaparib",111% (inactive)
same,viability,"[13]; at 0.0781 µM, OCI-P5x cells, with rucaparib 20 µM, 100% = cells with rucaparib alone",101% (inactive)
same,viability,"[13]; at 0.0781 µM, OCI-P5x cells, without rucaparib",97.3% (active)
same,viability,"[13]; at 0.313 µM, OCI-C5x cells, with rucaparib 10 µM, 100% = cells with rucaparib alone",119% (inactive)
same,viability,"[13]; at 0.313 µM, OCI-C5x cells, without rucaparib",111% (inactive)
same,viability,"[13]; at 0.313 µM, OCI-P5x cells, with rucaparib 20 µM, 100% = cells with rucaparib alone",112% (inactive)
same,viability,"[13]; at 0.313 µM, OCI-P5x cells, without rucaparib",102% (inactive)
same,viability,"[13]; at 1.25 µM, OCI-C5x cells, with rucaparib 10 µM, 100% = cells with rucaparib alone",124% (inactive)
same,viability,"[13]; at 1.25 µM, OCI-C5x cells, without rucaparib",117% (inactive)
same,viability,"[13]; at 1.25 µM, OCI-P5x cells, with rucaparib 20 µM, 100% = cells with rucaparib alone",121% (inactive)
same,viability,"[13]; at 1.25 µM, OCI-P5x cells, without rucaparib",98.6% (active)
same,viability,"[13]; at 5 µM, OCI-C5x cells, with rucaparib 10 µM, 100% = cells with rucaparib alone",139% (inactive)
same,viability,"[13]; at 5 µM, OCI-C5x cells, without rucaparib",142% (inactive)
same,viability,"[13]; at 5 µM, OCI-P5x cells, with rucaparib 20 µM, 100% = cells with rucaparib alone",120% (inactive)
same,viability,"[13]; at 5 µM, OCI-P5x cells, without rucaparib",90.7% (active)
COc1cccc(OC)c1-c1cc(C(=O)NC2(C(=O)O)C3CC4CC(C3)CC2C4)nn1-c1ccnc2cc(Cl)ccc12 (stereo not drawn),AC50,[1],14.8 µM (active)
same,outcome,[2],inactive
same,outcome,[3],inactive
same,AC50,[5],18.6 µM (active)
same,outcome,[6],inactive
same,outcome,[8],inactive
